Test [1] deals with Dual specificity protein kinase CLK3 (Homo sapiens) (UniProt P49761). The following applies: at 1 µM.
The target in test [2] is Dual specificity tyrosine-phosphorylation-regulated kinase 1A (Homo sapiens) (UniProt Q13627). To be noted: at 0.1 µM.
Test [3] shares this target. The following applies: at 1 µM.
Test [4] has as its target Dual specificity tyrosine-phosphorylation-regulated kinase 1B (Homo sapiens) (UniProt Q9Y463). To be noted: at 0.1 µM.
The target is the same in test [5]. The following applies: at 1 µM.
Test [6] deals with T1, Dual specificity tyrosine-phosphorylation-regulated kinase 2 (Homo sapiens) (UniProt Q92630).
T1 sequence (whole entry): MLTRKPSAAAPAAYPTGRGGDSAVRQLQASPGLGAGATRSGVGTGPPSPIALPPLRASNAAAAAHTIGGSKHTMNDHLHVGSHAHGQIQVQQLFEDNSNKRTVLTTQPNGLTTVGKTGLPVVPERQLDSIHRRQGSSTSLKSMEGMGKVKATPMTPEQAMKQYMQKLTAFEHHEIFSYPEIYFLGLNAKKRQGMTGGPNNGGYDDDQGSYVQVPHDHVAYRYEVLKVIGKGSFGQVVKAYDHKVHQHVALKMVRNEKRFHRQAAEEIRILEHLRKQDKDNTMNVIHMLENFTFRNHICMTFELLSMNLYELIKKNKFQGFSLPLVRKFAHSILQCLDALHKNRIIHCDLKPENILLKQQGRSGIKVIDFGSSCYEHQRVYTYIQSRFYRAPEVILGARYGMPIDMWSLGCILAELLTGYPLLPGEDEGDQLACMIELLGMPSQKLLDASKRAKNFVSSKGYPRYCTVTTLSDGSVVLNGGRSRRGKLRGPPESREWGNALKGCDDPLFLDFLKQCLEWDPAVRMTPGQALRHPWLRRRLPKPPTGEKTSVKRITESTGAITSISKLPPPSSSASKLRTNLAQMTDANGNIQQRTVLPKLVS
The following applies: at 0.1 µM.

Test [7] concerns the target T1, Dual specificity tyrosine-phosphorylation-regulated kinase 2 (Homo sapiens). To be noted: at 1 µM.
In test [8] the target is Glycogen synthase kinase-3 alpha (Homo sapiens) (UniProt P49840). The following applies: at 0.1 µM.
Chain of Glycogen synthase kinase-3 alpha (Homo sapiens) (P49840 2-483 limits assumed): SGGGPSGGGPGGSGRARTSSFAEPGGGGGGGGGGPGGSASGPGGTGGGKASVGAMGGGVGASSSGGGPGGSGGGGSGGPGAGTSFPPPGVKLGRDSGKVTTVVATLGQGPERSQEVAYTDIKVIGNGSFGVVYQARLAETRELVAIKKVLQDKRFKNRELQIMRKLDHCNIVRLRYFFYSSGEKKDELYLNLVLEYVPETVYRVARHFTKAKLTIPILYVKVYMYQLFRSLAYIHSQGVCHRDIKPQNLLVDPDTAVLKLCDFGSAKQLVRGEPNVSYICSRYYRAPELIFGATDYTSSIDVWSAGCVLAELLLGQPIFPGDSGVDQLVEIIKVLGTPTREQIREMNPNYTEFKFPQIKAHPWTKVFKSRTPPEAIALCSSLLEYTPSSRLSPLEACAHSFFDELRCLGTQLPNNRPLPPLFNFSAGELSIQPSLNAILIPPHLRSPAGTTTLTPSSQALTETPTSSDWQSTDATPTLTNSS
Test [9] shares this target. To be noted: at 1 µM.
Test [10] addresses Homeodomain-interacting protein kinase 1 (Homo sapiens) (UniProt Q86Z02). To be noted: at 0.1 µM.
Test [11] shares this target. The following applies: at 1 µM.
Test [12] addresses T2, Homeodomain-interacting protein kinase 4 (Homo sapiens) (UniProt Q8NE63).
T2 sequence (whole entry): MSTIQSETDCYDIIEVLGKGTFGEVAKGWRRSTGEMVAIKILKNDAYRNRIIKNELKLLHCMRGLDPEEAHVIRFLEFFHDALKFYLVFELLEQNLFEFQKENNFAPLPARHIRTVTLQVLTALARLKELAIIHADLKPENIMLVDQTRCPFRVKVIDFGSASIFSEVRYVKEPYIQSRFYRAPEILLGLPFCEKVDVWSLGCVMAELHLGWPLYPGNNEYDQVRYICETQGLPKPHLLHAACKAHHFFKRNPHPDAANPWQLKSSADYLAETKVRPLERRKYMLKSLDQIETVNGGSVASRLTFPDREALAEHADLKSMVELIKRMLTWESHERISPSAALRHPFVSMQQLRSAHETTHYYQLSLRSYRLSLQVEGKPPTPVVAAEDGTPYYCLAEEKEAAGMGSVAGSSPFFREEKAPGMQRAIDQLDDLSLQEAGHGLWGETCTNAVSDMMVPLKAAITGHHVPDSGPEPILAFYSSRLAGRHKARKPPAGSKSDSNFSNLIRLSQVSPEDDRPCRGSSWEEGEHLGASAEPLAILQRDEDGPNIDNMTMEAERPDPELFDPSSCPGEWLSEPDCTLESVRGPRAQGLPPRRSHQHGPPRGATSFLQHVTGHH
The following applies: at 0.1 µM.

Test [13] addresses T2, Homeodomain-interacting protein kinase 4 (Homo sapiens). To be noted: at 1 µM.
The target in test [14] is Mitogen-activated protein kinase 9 (Homo sapiens) (UniProt P45984). To be noted: at 0.1 µM.
Chain of Mitogen-activated protein kinase 9 (Homo sapiens) (P45984 whole entry, looked up): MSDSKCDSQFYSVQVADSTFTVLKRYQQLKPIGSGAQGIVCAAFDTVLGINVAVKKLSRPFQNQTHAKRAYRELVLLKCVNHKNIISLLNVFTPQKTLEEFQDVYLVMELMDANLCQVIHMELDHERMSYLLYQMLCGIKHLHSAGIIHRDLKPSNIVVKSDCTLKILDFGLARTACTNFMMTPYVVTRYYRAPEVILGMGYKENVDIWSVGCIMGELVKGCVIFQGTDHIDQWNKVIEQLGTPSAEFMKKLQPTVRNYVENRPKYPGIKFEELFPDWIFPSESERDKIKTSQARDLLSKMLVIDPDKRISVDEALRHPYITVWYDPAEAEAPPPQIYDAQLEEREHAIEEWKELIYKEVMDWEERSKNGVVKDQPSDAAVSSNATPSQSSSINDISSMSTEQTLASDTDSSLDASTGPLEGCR
Test [15] shares this target. To be noted: at 1 µM.
The target in test [16] is Mitogen-activated protein kinase 1 (Homo sapiens) (UniProt P28482). The following applies: at 0.1 µM.
Chain of Mitogen-activated protein kinase 1 (Homo sapiens) (P28482 whole entry): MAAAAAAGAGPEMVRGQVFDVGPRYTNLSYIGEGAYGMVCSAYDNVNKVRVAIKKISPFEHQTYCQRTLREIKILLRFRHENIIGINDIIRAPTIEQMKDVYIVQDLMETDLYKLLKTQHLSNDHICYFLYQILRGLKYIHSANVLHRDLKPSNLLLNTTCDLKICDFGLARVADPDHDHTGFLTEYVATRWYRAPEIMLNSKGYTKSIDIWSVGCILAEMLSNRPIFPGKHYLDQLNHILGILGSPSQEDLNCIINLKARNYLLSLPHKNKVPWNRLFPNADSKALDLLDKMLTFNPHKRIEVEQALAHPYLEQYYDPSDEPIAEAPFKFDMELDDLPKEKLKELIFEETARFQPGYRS
The target is the same in test [17]. To be noted: at 1 µM.
In test [18] the target is Mitogen-activated protein kinase 3 (Homo sapiens) (UniProt P27361). The following applies: at 0.1 µM.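 Further: each value is a mean inhibition figure.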
Chain of Mitogen-activated protein kinase 3 (Homo sapiens) (P27361 whole entry): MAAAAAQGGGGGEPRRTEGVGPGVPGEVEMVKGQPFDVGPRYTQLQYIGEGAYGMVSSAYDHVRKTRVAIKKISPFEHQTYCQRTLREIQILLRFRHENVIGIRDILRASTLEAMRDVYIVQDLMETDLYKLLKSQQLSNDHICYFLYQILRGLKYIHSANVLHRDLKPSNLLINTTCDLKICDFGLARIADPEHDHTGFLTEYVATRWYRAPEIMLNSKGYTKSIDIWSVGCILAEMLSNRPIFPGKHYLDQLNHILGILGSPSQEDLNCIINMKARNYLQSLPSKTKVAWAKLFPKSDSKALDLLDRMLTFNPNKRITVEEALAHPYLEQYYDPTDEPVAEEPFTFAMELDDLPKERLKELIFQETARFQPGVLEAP
Test [19] addresses Glycogen synthase kinase-3 beta (Homo sapiens) (UniProt P49841). To be noted: at 0.1 µM.
Test [20] has the same target. To be noted: at 1 µM.

Chain of Homeodomain-interacting protein kinase 1 (Homo sapiens) (Q86Z02 whole entry, looked up): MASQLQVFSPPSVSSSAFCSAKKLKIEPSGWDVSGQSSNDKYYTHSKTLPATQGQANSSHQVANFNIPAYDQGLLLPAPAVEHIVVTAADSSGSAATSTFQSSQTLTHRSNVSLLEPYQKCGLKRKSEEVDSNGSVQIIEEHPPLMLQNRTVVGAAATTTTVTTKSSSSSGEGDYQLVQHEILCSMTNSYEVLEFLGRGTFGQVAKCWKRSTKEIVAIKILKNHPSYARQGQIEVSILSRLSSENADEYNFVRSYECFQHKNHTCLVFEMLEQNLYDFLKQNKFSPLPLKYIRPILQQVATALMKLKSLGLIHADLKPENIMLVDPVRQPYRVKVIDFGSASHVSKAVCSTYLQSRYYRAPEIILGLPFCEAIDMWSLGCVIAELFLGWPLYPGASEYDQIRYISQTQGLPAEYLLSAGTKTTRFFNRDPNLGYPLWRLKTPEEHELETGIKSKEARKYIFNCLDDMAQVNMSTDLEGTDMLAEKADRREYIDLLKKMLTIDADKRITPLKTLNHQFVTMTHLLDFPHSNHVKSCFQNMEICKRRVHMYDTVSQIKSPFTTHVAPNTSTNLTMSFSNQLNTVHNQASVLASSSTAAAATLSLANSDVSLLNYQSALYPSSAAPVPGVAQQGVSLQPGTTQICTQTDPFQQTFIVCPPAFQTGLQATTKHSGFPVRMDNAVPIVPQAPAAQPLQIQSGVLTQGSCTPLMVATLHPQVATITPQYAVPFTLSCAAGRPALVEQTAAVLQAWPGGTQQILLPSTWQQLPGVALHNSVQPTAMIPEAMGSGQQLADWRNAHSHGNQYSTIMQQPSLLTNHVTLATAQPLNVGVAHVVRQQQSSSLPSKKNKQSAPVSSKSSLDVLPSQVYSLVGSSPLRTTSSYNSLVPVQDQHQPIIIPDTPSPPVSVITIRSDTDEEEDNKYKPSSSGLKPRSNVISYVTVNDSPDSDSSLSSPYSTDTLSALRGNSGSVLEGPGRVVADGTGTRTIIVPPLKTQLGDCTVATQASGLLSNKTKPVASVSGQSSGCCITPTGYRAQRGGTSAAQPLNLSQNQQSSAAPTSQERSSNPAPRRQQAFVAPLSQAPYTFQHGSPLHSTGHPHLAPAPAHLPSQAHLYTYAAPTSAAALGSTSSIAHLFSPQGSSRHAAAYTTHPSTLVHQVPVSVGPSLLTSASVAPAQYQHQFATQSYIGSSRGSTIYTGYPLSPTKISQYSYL
Chain of Dual specificity protein kinase CLK3 (Homo sapiens) (P49761 whole entry, looked up): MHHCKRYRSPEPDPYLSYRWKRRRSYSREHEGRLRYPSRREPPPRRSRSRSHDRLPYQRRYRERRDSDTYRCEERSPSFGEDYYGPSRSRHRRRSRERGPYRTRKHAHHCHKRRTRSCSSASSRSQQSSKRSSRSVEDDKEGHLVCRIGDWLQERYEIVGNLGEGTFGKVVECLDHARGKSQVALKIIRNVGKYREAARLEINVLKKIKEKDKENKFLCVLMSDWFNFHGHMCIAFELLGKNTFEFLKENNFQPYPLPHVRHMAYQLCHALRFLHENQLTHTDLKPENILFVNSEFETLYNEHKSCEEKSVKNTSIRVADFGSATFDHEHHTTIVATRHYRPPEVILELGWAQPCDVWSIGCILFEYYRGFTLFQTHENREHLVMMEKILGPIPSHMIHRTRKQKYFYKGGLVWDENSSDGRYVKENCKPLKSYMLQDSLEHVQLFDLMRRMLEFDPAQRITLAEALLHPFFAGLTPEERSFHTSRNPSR
Chain of Glycogen synthase kinase-3 beta (Homo sapiens) (P49841 whole entry, looked up): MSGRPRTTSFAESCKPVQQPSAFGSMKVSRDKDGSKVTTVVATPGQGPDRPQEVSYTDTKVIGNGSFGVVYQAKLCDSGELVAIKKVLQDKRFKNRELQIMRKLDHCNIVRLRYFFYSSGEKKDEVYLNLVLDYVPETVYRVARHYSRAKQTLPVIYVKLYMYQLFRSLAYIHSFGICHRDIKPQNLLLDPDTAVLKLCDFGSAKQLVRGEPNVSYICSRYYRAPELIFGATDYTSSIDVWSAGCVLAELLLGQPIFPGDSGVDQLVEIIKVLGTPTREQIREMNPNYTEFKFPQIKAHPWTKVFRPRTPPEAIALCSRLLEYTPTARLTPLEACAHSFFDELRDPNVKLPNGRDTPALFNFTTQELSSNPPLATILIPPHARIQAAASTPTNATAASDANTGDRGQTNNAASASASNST
Chain of Dual specificity tyrosine-phosphorylation-regulated kinase 1B (Homo sapiens) (Q9Y463 whole entry, looked up): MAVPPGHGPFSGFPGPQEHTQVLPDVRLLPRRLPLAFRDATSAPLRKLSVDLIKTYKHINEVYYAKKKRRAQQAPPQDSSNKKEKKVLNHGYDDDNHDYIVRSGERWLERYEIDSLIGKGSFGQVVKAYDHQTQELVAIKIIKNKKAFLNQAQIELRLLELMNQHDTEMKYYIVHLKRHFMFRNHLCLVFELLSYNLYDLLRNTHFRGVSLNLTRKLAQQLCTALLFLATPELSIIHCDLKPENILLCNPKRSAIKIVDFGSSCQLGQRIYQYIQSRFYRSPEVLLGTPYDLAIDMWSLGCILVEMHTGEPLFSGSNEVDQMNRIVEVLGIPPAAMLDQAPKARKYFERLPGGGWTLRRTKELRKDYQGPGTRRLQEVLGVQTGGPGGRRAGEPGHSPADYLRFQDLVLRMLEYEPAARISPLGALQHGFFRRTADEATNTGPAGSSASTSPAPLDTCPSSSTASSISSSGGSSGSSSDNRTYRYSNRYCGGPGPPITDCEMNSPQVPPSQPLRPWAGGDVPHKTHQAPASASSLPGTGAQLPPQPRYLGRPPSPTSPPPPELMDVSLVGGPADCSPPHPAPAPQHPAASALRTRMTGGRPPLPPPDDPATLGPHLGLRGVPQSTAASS

What is called inhibition is the drop in the measured response relative to a control, in per cent. In the case of `COc1ccc(C2=C(N3CCc4ccccc43)C(=O)NC2=O)cc1`, the inhibition in [1] turned out to be 4.16%; in [2], 4.7%; in [3] it was 13%; in test [4], 1.97%; in test [5], 8.53%; in [6], 3.77%. For the same compound, the inhibition in test [7] was 5.13%; in [8], 11.5%; in [9], 42.9%; in test [10], 4.48%; in test [11], 8.68%; in test [12], 3.35%. In addition, the inhibition in [13] was 4.04%; in test [14], 3.78%; in test [15], 7.16%; in test [16] it was -0.01%; in test [17], 5.89%; in test [18], 4.13%.
Take `COc1cc(Nc2ncc3c(C)nc(-c4cccc(Oc5ccccc5)c4)n3n2)cc(OC)c1OC`: the inhibition in test [1] amounted to 2.37%; in test [2] it was 0.25%; in test [3] it was 5.84%; in [4], 0.92%; in [5], 2.74%; in test [6], 2.11%. Also, the inhibition in test [7] was 1.95%; in [8], 0.37%; in [9] it was 0.14%; in test [19], -0.59%; in test [20], 0.75%; in test [10], 0.25%. For the same compound, the inhibition worked out at 10.8% in test [11]; 2.78% in test [12]; 7.44% in [13]; 2.43% in [14]; 4.03% in test [15]; 2.11% in test [16]. For the same compound, the inhibition in test [17] is 8.58%; in [18], 4.14%.
Consider `CCS(=O)(=O)c1ccc(OC)c(Nc2ncc(-c3ccccc3Cl)o2)c1`, for which the inhibition in [1] turned out to be 8.78%; in test [2] it was 0.71%; in test [3], 5.06%; in [4], 1.56%; in test [5], 5.7%; in [6], 1.98%. The inhibition came to 11.8% in test [7]; 0.38% in test [8]; 1.64% in [9]; 1.56% in [19]; 1.12% in [20]; 1.24% in test [10]. Besides, the inhibition in test [11] stood at 9.06%; in test [12], 8.83%; in test [13], 47.5%; in test [14] it was 1.42%; in test [15] it was 1.23%; in test [16] it was 0.66%. Further, the inhibition in test [17] worked out at 0.84%; in test [18] it was 1.66%.
As for `Fc1ccc(-c2ncn(C3CCNCC3)c2-c2ccnc(Oc3ccc4c(c3)OCO4)n2)cc1`, the inhibition in test [1] was -2.27%; in test [2], 3.17%; in test [3], 4.78%; in test [4], -1.37%; in [5] it was 0.33%; in [6] it was 3.24%. Moreover, the inhibition in [7] worked out at 3.38%; in [8], 2.07%; in [9] it was 5.18%; in test [19] it was 2.71%; in [20] it was 4.03%; in test [10], 1.02%. In addition, the inhibition in test [11] came out at 5.62%; in [12], 4.86%; in test [13] it was 7.7%; in test [16], 7.64%; in [17], 11.4%; in test [18], 5.84%.
Turning to `Nc1nccc(-c2c(-c3ccc(F)cc3)ncn2C2CCC(O)CC2)n1` (centres undefined), the inhibition in test [1] is 3.28%; in test [2], 2.86%; in test [3], 5.97%; in [4], 3.71%; in test [5], 5.6%; in test [6], -1.97%. For the same compound, the inhibition in test [7] is -2.78%; in test [8], 0.95%; in [9], 5.67%; in test [19] it was 1.63%; in test [20] it was 14.1%; in test [10] it was 2.2%. In addition, the inhibition in test [11] was 4%; in [12], 1.22%; in [13], 3.26%; in test [14], 9.42%; in test [15], 53.3%; in test [17], -2.72%. The inhibition in [18] was -0.59%.
Regarding `NS(=O)(=O)c1ccc(Nc2cc(-c3ccc(O)c(F)c3)n[nH]2)cc1`, the inhibition in test [1] is 2.65%; in test [2], 1.28%; in test [3] it was 4.89%; in [4], 2.64%; in test [5] it was 5.44%; in test [6], -2.19%. Also, the inhibition in test [7] was 3.75%; in test [8], 1.79%; in test [9], 23.5%; in test [19], 4.44%; in [20], 38%; in test [10], 0.97%. In addition, the inhibition in test [11] was 16.1%; in test [12], 1.96%; in test [13] it was 10.4%; in [14], -1.59%; in [15] it was 2.43%; in test [17], -4.87%. Also, in test [18], the inhibition is -1.57%.
Consider `O=C1Nc2ccc(I)cc2C1=Cc1cc(Br)c(O)c(Br)c1`, for which the inhibition in [1] is -0.23%; in [2], 1.95%; in [3] it was 4.99%; in test [4] it was -0.26%; in [5], 3.56%; in test [6], 4.72%. Further, the inhibition in test [7] was 8.06%; in test [8], 0.99%; in test [9], 5.19%; in test [19], 0.29%; in test [20], 5.98%; in [10], -1.21%. For the same compound, the inhibition in [11] was 6.66%; in test [12], -0.29%; in test [13] it was 6.76%; in test [14] it was 5.13%; in [15] it was 7.68%; in [16], 2.02%. The inhibition in test [17] was 4.96%; in test [18], 3.73%.
